Assay results published in PubChem BioAssay (NCI).
The panel holds about 83,000 compounds, 20% with a hit somewhere; the sample as a whole holds those more often.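 Method: cells in 96-well plates; compound added at one concentration; 48 h incubation; percent growth measured; values under 10 scored active.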 Active and inactive are the calls of the source.

How the values were obtained:
Test in all cases: NCI-60 one-dose screen, 48 h (100 = growth as untreated, 0 = no growth, -100 = all killed)
Conditions in all cases: 10 µM unless noted
[1] = tested on: NCI-H23 lung
[2] = tested on: NCI-H226 lung
[3] = tested on: HOP-62 NSCLC
[4] = tested on: NCI-H460 lung
[5] = tested on: HOP-92 NSCLC
[6] = tested on: NCI-H522 lung
[7] = tested on: A549/ATCC NSCLC
[8] = tested on: 786-0 renal
[9] = tested on: COLO 205 colon
[10] = tested on: DU-145 prostate
[11] = tested on: K-562 leukemia
[12] = tested on: MALME-3M melanoma
[13] = tested on: MDA-MB-231 breast
[14] = tested on: RXF 393 renal
[15] = tested on: SF-268 CNS
[16] = tested on: SF-295 CNS
[17] = tested on: SF-539 CNS
[18] = tested on: UACC-257 melanoma
[19] = tested on: M14 melanoma
[20] = tested on: NCI-H322M lung

Measured: growth

COc1ccc2c(c1)OC(N)=C(C#N)C2c1ccc(F)c(F)c1 (stereo not drawn)
inactive: [1] 48.2% | [2] 69.2% | [3] 44.9% | [4] 14.4% | [5] 76.3% | [7] 37.1% | [8] 41.4% | [9] 10.3% | [10] 30.4% | [12] 78.4% | [13] 44.5% | [15] 56.7% | [16] 23.1% | [17] 14.6% | [18] 73% | [19] 18.8%
active: [6] -12.6% | [11] 9.04% | [14] -9.6%

NC(=NCCCOc1ccc(F)cc1)Nc1ccc(Cl)c(Cl)c1
inactive: [1] 67.9% | [2] 76.2% | [3] 78.7% | [4] 74.3% | [5] 16.5% | [6] 67.6% | [7] 82.5% | [8] 67.6% | [10] 80.2% | [11] 12.6% | [12] 98.1% | [13] 44% | [14] 68.6% | [15] 54.9% | [16] 76.6% | [17] 79.1% | [18] 77.2% | [19] 63.6%
active: [9] -57.7%

CC1(C)N=C(N)N=C(N)N1c1cccc(CCCCc2ccccc2)c1
inactive: [1] 10.8% | [2] 25.9% | [10] 31.1% | [13] 45.4% | [15] 10.8%
active: [3] -23.5% | [4] 0.878% | [5] -30.8% | [6] -42.1% | [7] -6.95% | [8] -48.4% | [9] -84.7% | [11] -44.7% | [12] -1.54% | [16] 3.96% | [17] 4.72% | [18] -34.8%

CCOC(=O)c1noc2c1CCc1cn(Cc3cc(OC)cc(OC)c3)cc1-2
inactive: [1] 97.6% | [2] 101% | [3] 95.6% | [4] 109% | [5] 104% | [6] 46.5% | [7] 103% | [8] 101% | [9] 115% | [10] 104% | [11] 102% | [12] 107% | [13] 117% | [14] 113% | [15] 96.8% | [16] 95.3% | [17] 98.8% | [18] 101%

Cn1c2ccccc2c2ssc(=S)c21
inactive: [1] 92.4% | [2] 105% | [4] 106% | [5] 88.6% | [6] 85.7% | [7] 99.7% | [8] 98.5% | [9] 116% | [10] 116% | [11] 82.9% | [12] 81.9% | [13] 99.9% | [14] 108% | [15] 103% | [16] 97.3% | [17] 97.5% | [18] 98.8% | [19] 89.3%

NC(=O)C1=C[C@H]2[C@H]3C=C[C@@]2(O)C(=O)O[C@@H]3O1
active: [12] 4.54% | [14] 8.42%
inactive: [1] 67% | [20] 93.8% | [3] 82.3% | [4] 99.2% | [5] 40.7% | [6] 63.3% | [7] 80.7% | [8] 61.4% | [9] 38.8% | [10] 45.9% | [11] 61.8% | [13] 61.5% | [15] 58.2% | [16] 88.5% | [17] 65.6% | [18] 28.9%

COc1cc(NC(C)CCCN2C(=O)c3ccccc3C2=O)c2nc(C)ccc2c1OC (stereo not drawn)
inactive: [1] 87.9% | [2] 96.4% | [3] 95.1% | [4] 103% | [6] 82% | [7] 94.8% | [8] 97.5% | [9] 99.3% | [10] 103% | [11] 66.5% | [12] 104% | [13] 78.3% | [14] 96.4% | [15] 104% | [16] 93.5% | [17] 99.4% | [18] 102% | [19] 99.9%

CC(C)(C)NCC(O)COc1c(Br)c(Br)c(Br)c2c1OC(C)(C)C2 (stereo not drawn)
inactive: [2] 42.5% | [18] 107%
active: [1] -0.995% | [3] -84.9% | [5] -57.7% | [6] -76.8% | [7] -71.9% | [8] -91.6% | [9] -58.3% | [10] -59.5% | [11] -34.9% | [12] -82.8% | [13] -65.6% | [14] -52.5% | [15] 4.14% | [16] -63% | [17] -84.5% | [19] -72.6%

O=C1C(SCCO)=C(SCCO)C(=O)N1c1ccc(-c2ccccc2)cc1
inactive: [1] 88.9% | [2] 74.9% | [3] 91.5% | [4] 108% | [5] 39.9% | [7] 105% | [8] 82.3% | [10] 27.1% | [13] 95% | [15] 41.1% | [16] 103% | [17] 104% | [19] 85.7%
active: [6] -61.3% | [9] -56.5% | [11] -0.074% | [12] -44.5% | [18] -5.64%
